These results are taken from article PMC8384837, “Expanding the binding specificity for RNA recognition by a PUF domain”.

For the test, the target named is PUM1 PUF domain R5-DHV (Homo sapiens, UniProt Q14671 828-1176, C1007D;R1008H;Q1011V). Nature of the test: yeast three-hybrid, YBZ-1, SC-Leu-His + 0.5 mM 3-AT, 4 days. The note with it: tags: N-Gal4 AD-HA kept; label: inside an RPR1-promoter hybrid RNA with tandem MS2 sites; ssRNA. The procedure, abridged:
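Pumilio-1 PUF domain libraries, randomized (NNK) at the three base-contacting residues of each repeat, were co-expressed with matching RNA elements from a centromeric plasmid in strain YBZ-1 (LexA–MS2 coat fusion, HIS3 reporter). Transformants were plated on SC-Leu (input) and SC-Leu-His + 0.5 mM 3-AT (selection) for four days, and repeat regions were PCR-amplified and Illumina-sequenced. The interaction score is the log2 change in variant frequency from input to selection, with pseudocount 1 where absent.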
Take “GGCUAGAACUAGUGGAUCCCCCGGCGCCCGGCGGCUCGAGCCCGGGUAAGUGUCAAUAGUCUGCAUGCCGCCGGGCGCCAUGCCUGCAGGUCGACUCUAGAAAACAUG”: the binding signal was 3.11 log2 enrichment (interaction score).
To “GGCUAGAACUAGUGGAUCCCCCGGCGCCCGGCGGCUCGAGCCCGGGUAAGUGUAAAUAGUCUGCAUGCCGCCGGGCGCCAUGCCUGCAGGUCGACUCUAGAAAACAUG” belongs 3.41 log2 enrichment (interaction score).
With “GGCUAGAACUAGUGGAUCCCCCGGCGCCCGGCGGCUCGAGCCCGGGUAAGUGUUAAUAGUCUGCAUGCCGCCGGGCGCCAUGCCUGCAGGUCGACUCUAGAAAACAUG”, the binding signal was 4.07 log2 enrichment (interaction score).
